Screening data from PubChem BioAssay.
Pf growth 96h: inhibits malaria parasite growth, 96 h. 320,000 tested, 6.9% active. Potency, µM (doses to about 28.7 µM), for inactives: top-dose activity change, negative = inhibition, usual class: inhibitors. P. falciparum luciferase reporter growth, 96 h. AID 504834
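96 h incubation, 37 C, 5% CO2, of luciferase-reporter P. falciparum-infected RBCs (2% hematocrit, 0.05% parasitemia final) with test compounds; endpoint luminescence.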
AMA1-RON2 inh: disrupts binding of P. falciparum AMA1 to RON2. AlphaScreen AMA1-biotinylated RON2 peptide binding. 360,000 tested, 0.2% active. AID 720542. Potency, µM (highest dose often 58.2 µM), inactives show at the highest dose activity change, negative = inhibition, actives largely listed as inhibitors;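 further: 0% = vehicle wells and -100% = peptide control; nearly all actives have a fitted effect of over 45% in size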
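AMA1 (3D7) with his tag at 25 nM final met compounds first, then biotinylated RON2 peptide at 25 nM; detection used donor plus acceptor beads, 10 µg/mL apiece, read by AlphaScreen after 30 min at room temperature.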
HCV inhibitor: HCV inhibition; Huh7.5.1 HCVcc-Cre infection, luciferase reporter, 44 h; Potency, µM (highest dose often 41.8 µM), without a hit: at the highest dose activity change, negative = inhibition, most hits filed as inhibitors; 340,000 tested, 3.4% active; AID 651820
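Antiviral activity was scored by luciferase reporter output from cells infected with HCVcc-Cre (~0.5 moi) in presence of compound, 44 h infection period, cells seeded 1,000/well 4 h prior.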
Pf growth 48h: inhibits P. falciparum growth in the first generation, 48 h; P. falciparum luciferase growth in erythrocytes, 48 h; 310,000 tested, 5.9% active; AID 504832; Potency, µM (series often up to 28.7 µM), for the others: at the highest dose activity change, negative = inhibition, usual class: inhibitors
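Here the parasites carry a stable luciferase gene and grow inside erythrocytes in Albumax-based RPMI medium with compound for one erythrocytic cycle. Activity is scored as loss of luminescent signal.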
* = called active by the depositor; i = inactive; ? = inconclusive; · = no result shown; [ ] = dose if it differs, or a comment. Shown are actives, neighbours in structure and some others; about 11% of the full set was active somewhere. The call rests on the fitted dose curve; in most records, active means well fitted curve in the direction sought with a large enough effect; inconclusive means small, poorly fitted or top-dose-only effect, or another doubt; inactive means no such curve, though single readings can be large; an effect the other way counts as inactive or inconclusive. Unless noted, on the % scale 0 is the no-effect control and ±100 the full control effect; potency means the concentration at half of the fitted maximal effect.

SMILES | Pf growth 96h | AMA1-RON2 inh | HCV inhibitor | Pf growth 48h
C(=N\Nc1nc(-c2ccccc2)cs1)/c1cccs1 | ? | 72% | 10µM* | -79%
Cc1ccc(Sc2ccc(NC(=O)CCN3C(=O)NC4(CCCC4)C3=O)cc2)c(C)c1 | -19% | -10% | 4µM* | ?
C#CC[N+]1(CC#Cc2cccc3ccccc23)CCOCC1 | -5% | 12% | 9% | 3.7µM*
Cc1cc(N2CCN(C)CC2)nc2ccc(NC(=S)N3CCN(c4ccccn4)CC3)cc12 | 9.3µM* | -13% | -21% | -32%
COc1ccc(/C=N/NC(=O)c2cccnc2)cc1COc1ccc([N+](=O)[O-])cc1 | 28% | 5% | -10% | -21%
Cc1nn(CC(=O)N2CCN(C)CC2)c(=O)c2c1sc1ccccc12 | ? | 11% | 4% | -3%
CCC1=C(OC(=O)N(CC)CC)N2C(=O)OC(=NCC(=O)OC)[C@]2(Cc2ccccc2)[C@H]2C1=CC[C@H]1C(=O)NC(=O)[C@H]12 | ? | 9% | 28%[8.37 µM] | ?
CCOc1ccc(-c2nnn(CC(=O)c3ccc4c(c3)OCCO4)n2)cc1OCC | 15µM* | 0% | ? | -11%
COc1cc(/C=N/Nc2nc3ccccc3[nH]2)cc(Br)c1OCC(=O)N(C)C | 0.47µM* | 89% | -15% | 0.47µM*
Cc1ccc(S(=O)(=O)N2CCN(C(=O)COC(=O)/C=C/c3ccccc3)CC2)c(C)c1 | -18% | 13% | 4% | -29%
C=CCNC(=S)NNC(=O)COc1cccc(Cl)c1 | 44% | 30% | -8% | 7%
Cn1cc(S(=O)(=O)Nc2ccc(F)c(Cl)c2)c(=O)n(C)c1=O | 41% | -3% | 9% | 2%
c1cncc(CNc2ncnc3sccc23)c1 | 27% | 1% | -28% | 14%
Cc1cc(C)nc(NN=C2CCCC2)n1 | ? | 46% | 10% | 12µM*
COc1ccc(C2N(Cc3ccccc3)CC(=O)N2/N=C(\C)c2ccccc2)cc1 (stereo not given) | -13% | -10% | 2% | 10%
Cc1ccc(C(=O)Oc2cc(N)n(S(=O)(=O)c3ccc(C)cc3)n2)cc1 | 41% | 4% | 4% | -3%
O=S1(=O)N[C@@H](CC2=CCCCC2)C2CCCCC2O1 (stereo not given in full) | 40% | 5% | 39% | 29%
Cc1ccc(NC(=O)CSc2nc(O)cc(=O)n2-c2ccc(C)cc2)cc1 | ? | 0% | 7% | 13µM*
Cc1noc(C)c1CN1C(=O)c2ccccc2C1=O | ? | -17% | 13% | 15%
CCCCN(C=O)c1c(CC)nc2ccc(C(=O)NCCc3ccccn3)cn12 | · | 8% | · | ·
O=C1C(Cl)=C(Nc2ccccc2)C(=O)c2ccccc21 | 8% | -4% | ? | 23%
CCC(C)(C)NC(=O)C(c1cccc(OC)c1OC)N(CCOC)C(=O)CCC(=O)Nc1cc(C)on1 (stereo not given) | 10µM* | 7% | 0% | 3%
CCc1ccc(O)c(CNCCNCc2cc(CC)ccc2O)c1 | 5.9µM* | 57% | ? | 6.6µM*
COc1ccc(/C=N\n2nnc3ccccc32)cc1 | 0.41µM* | 8% | ? | 70%
COc1ccc(N2CCN(CCCNS(=O)(=O)c3c(C)noc3/C=C/N(C)C)CC2)cc1 | ? | · | 7.9µM* | 2.9µM*
SMILES | Pf growth 96h | AMA1-RON2 inh | HCV inhibitor | Pf growth 48h
O=C1NC(=O)C(Cc2c[nH]c3ccccc23)N1 (stereo not given) | 43% | 17% | 13% | 43%
Cc1cc(=O)n2nc(N3CCC(C(=O)NC(C)c4ccccc4)CC3)sc2n1 (stereo not given) | · | 4% | ? | -7%
COc1ccc(CN2C(=O)C(CC(=O)NCCc3ccccn3)CC(C(=O)N3CCCCCC3)=C2C)cc1 (stereo not given) | · | 41% | · | ·
Cc1noc(C)c1COC(=O)c1cccc(S(=O)(=O)N2CCCCCC2)c1 | 22% | 0% | 2.2µM* | ?
Cc1ccc(OCC(=O)Nc2cccc(S(=O)(=O)N3CCCCC3)c2)c([N+](=O)[O-])n1 | ? | -2% | ? | -23%
CC1CCN(S(=O)(=O)c2cccc(C(=O)Nc3ccccc3)c2)CC1 | 2.6µM* | -2% | ? | ?
NCCNc1ccc(C(=O)N2c3ccccc3Sc3ccccc32)cc1[N+](=O)[O-] | 81% | -27% | 11µM* | ?
CSc1nc2ccccc2n1CC(=O)Nc1ccc(C)c(C)c1 | · | 2% | 26% | 8%
